This note sets out measurements from PubChem BioAssay.

A short description of experiment [1]: S. cerevisiae growth inhibition in permissive medium (OD615), pilot counter-assay for S. cerevisiae lifespan shortening project, permissive growth control (AID 705;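 active = growth inhibition above 25% in both replicates, a cutoff set 3 SD above the mean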). Conditions: OD615, 24 h, at 10 µM, stronger effect = higher value.
A short description of experiment [2]: S. cerevisiae growth inhibition in restrictive medium, OD615, pilot screen, restrictive growth control, yeast lifespan reduction project (AID 706;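 active = growth inhibition above a set limit, 3 SD over mean compound inhibition, in both replicates, cut at about 43% in these data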;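 note: modified DeaD lifespan yeast strain shifted to restrictive glucose medium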). Conditions: OD615, 48 h, at 10 µM, stronger effect = higher value.
Experiment [3] can be described thus: doxorubicin toxicity protection in MRP-1 cells – H69AR cells, CellTiter-Glo, duplicate, MRP-1 activator project, pilot screen (AID 807;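 active = viability increase at or above a cutoff of the median across tested compounds plus 3 SD, cut at about 8.5% in these data, passing the limit was not always enough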;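 note: compound pretreatment 18-22 h then 72 h combined with doxorubicin; 0% = doxorubicin alone and 100% = vehicle without doxorubicin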). Particulars: H69AR viability with doxorubicin, CellTiter-Glo luminescence; at 10 µM; stronger effect = higher value. (In ATP-based viability assays light output follows the ATP content of the culture.)
The nature of experiment [4]: viability of HCT116 without oncogenic beta-catenin – human colon tumor cells, pilot screen (AID 823;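 active = cell viability at or below a set limit in both duplicate runs, the limit being the all-compound median minus 4 SD, cut at about 23% in these data, passing the limit was not always enough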;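 note: 0% = wells killed by 20 µM Hyamine and 100% = untreated DMSO cell wells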). Particulars: HCT116 beta-catenin knockout viability, CellTiter-Glo, 60 h; at 10 µM; stronger effect = lower value.
Experiment [5] in a line: viability of PTEN-null HCT116 cells – cell-based, HCT116 clonal line, CellTiter-Glo, pilot screen (AID 824;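 active = viability at or below 27.92% in each of two runs, the all-compound median minus 4 SD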;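 note: 0% = 20 µM Hyamine control and 100% = vehicle cell control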). Conditions: HCT116 PTEN-deleted viability, 60 h, at 10 µM, stronger effect = lower value.
A short description of experiment [6]: RAM pathway blockade in budding yeast – dse1pr::URA3 reporter, 5-FOA selection, pilot screen (AID 869;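 active = inhibition over a set limit, the all-compound mean plus 3 SD, in both replicate runs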;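 note: 0% = DMSO wells with no growth and 100% = 10 µM 1-NA-PP1 with full growth; RAM network block rescues cells from 5-FOA so hits raise OD615 growth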). Conditions: S. cerevisiae dse1pr::URA3 5-FOA growth, OD615, 2 d, at 10 µM, stronger effect = higher value.
A short description of experiment [7]: RAM signaling pathway blockade in yeast – S. cerevisiae, Pdr1DBD-CYC8 efflux-inhibited sensitized strain, primary screen (AID 1298).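 Note: 0% = DMSO untreated cells without growth and 100% = 10 µM 1-NA-PP1 full growth; higher means more yeast growth rescued from 5-FOA killing.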 Conditions: S. cerevisiae cbk1-as DSE1-URA3 strain, 5-FOA growth OD615, 2 d; at 50 µM; stronger effect = higher value.
For experiment [8], the target named is Pantothenate synthetase (Mycobacterium tuberculosis (strain ATCC 25618 / H37Rv)) (UniProt P9WIL5). Nature of the experiment: Coupled enzyme confirmation of inhibitors against recombinant Mtb PanC (AID 375; call rule not given here;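 note: 0% = full reaction with vehicle and 100% = no enzyme background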). Conditions: coupled enzyme assay; at 10 µM, stronger effect = higher value.
Sequence of Pantothenate synthetase (Mycobacterium tuberculosis (strain ATCC 25618 / H37Rv)) (P9WIL5 whole entry, looked up): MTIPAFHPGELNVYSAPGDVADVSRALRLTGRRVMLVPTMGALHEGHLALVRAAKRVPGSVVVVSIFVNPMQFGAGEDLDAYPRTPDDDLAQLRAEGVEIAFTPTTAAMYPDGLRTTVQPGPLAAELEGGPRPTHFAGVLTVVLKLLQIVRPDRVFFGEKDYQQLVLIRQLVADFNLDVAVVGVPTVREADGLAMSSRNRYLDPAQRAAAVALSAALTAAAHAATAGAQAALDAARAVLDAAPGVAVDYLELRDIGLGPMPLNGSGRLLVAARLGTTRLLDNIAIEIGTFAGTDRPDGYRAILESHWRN
The nature of experiment [9]: Her2 expression decrease, cell viability multiplex – SKBR3 breast tumor cells, AlphaScreen, ATP viability, primary screen (AID 461;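 active = Her2 level under about 52% in both replicate screens, with viability over 70% of control, limit read from the data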;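 for Her2 level: lower value means less Her2 protein in the cells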;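 for viability: percent of carrier control wells set as 100% viability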). Conditions: SKBR3 Her2 protein level, 18-24 h, measured here: SKBR3 viability, ATP luminescence, at 10 µM.
The target in experiment [10] is Receptor tyrosine-protein kinase erbB-2 (Homo sapiens) (UniProt P04626). The description is as above. Conditions: 18-24 h, at 10 µM, stronger effect = lower value.
Sequence of Receptor tyrosine-protein kinase erbB-2 (Homo sapiens) (P04626 whole entry, looked up): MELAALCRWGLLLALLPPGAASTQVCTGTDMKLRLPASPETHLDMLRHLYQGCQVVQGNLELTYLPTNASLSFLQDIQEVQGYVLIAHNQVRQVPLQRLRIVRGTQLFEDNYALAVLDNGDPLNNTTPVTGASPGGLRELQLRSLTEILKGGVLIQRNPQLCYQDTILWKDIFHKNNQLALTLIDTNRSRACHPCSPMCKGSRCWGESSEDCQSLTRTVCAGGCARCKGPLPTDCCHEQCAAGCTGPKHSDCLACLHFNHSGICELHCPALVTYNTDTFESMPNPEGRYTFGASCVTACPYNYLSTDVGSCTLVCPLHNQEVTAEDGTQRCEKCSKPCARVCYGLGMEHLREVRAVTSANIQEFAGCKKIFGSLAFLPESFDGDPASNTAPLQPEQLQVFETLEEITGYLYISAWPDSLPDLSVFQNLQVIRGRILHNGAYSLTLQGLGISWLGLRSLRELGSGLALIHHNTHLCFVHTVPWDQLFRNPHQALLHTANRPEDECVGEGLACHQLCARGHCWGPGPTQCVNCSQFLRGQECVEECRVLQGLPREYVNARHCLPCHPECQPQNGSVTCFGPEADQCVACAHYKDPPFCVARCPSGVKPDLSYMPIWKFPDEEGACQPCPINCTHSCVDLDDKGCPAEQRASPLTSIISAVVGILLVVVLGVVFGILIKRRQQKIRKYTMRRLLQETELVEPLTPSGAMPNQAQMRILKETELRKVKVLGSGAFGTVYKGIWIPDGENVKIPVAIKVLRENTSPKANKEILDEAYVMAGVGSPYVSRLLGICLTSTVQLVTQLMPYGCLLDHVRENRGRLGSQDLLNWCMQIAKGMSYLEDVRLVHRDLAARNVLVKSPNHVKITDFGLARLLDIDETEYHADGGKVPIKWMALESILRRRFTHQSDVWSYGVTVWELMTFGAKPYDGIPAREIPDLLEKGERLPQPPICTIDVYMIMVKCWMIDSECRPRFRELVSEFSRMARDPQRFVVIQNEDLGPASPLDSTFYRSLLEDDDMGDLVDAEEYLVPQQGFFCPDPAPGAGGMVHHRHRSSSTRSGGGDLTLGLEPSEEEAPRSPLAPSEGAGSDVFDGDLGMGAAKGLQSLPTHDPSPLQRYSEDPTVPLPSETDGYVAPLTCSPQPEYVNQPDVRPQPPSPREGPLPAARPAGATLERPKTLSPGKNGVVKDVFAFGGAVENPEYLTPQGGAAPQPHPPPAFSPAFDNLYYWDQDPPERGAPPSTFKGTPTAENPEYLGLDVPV
Experiment [11] in a line: reduced viability of SK-BR-3 breast cancer cells – cell-based, 24 h, human, pilot screen (AID 572;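 active = viability at or below 10% of carrier control in both of two separate runs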;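 note: compound exposure lasted between 18 and 24 h rather than exactly 24 h; 100% = carrier-treated control wells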). Conditions: SK-BR-3 viability, CellTiter-Glo luminescence, at 10 µM, stronger effect = lower value.
A short description of experiment [12]: HUVEC growth inhibition – cell-based, human, primary screen (AID 575;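 active = viability at or below 30% in both replicate assays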;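 note: 100% = median of untreated cell wells with 0.1% DMSO on each plate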). Particulars: HUVEC proliferation, CellTiter-Glo luminescence, 72 h; at 10 µM; stronger effect = lower value.
Experiment [13] is described as follows: H69AR cell proliferation blockers – human, duplicate replicates, primary screen (AID 580;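 active = viability at or under a set limit in both replicates, limit being median viability minus 3 SD, cut at about 48% in these data, passing the limit was not always enough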;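 note: 100% = mean luminescence of untreated wells and 0% = no signal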). Particulars: H69AR lung tumor cells viability, ATP luminescence, 72 h; at 10 µM; stronger effect = lower value.
The nature of experiment [14]: MRP1 drug-resistance reversers in H69AR cells – cell-based, doxorubicin co-treatment, pilot screen (AID 601;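 active = viability loss from added drug above about 55%, and viability with drug at most 40%, in both replicates, limit read from the data, passing the limit was not always enough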). Conditions: CellTiter-Glo, 72 h, at 10 µM; for differential viability (reversal): stronger effect = higher value.
A short description of experiment [15]: yeast transport mutant growth inhibition pilot in 384-well plates, post-Golgi transport modulator project (AID 636; in the data active = inhibition above about 31%). Particulars: absorbance 615 nm, about 18 h, stronger effect = higher value.
Experiment [16] is described as follows: growth suppression of yeast trafficking mutant, preliminary HTS, modulators of trafficking downstream of Golgi apparatus project, 1536-format plate, OD 615 nm (AID 637; in the data active = inhibition above about 30%). Particulars: yeast transport mutant growth, absorbance 615 nm, 18 h; stronger effect = higher value.
[17] abbreviates: H69AR cells + 2 uM doxorubicin, measured here: viability with 2 uM doxorubicin, stronger effect = lower value.
Where [18] appears, read: H69AR cells, compound alone cytotoxicity.

Structures are written as SMILES. Records with an inconclusive call do not appear. Calls of active or inactive are those of the source.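 Rule for the calls, unless noted: active = RAM network inhibition above 8.4% in each of two replicates, 3 SD over the compound average; inconclusive = above 8.4% inhibition in only one replicate; inactive = 8.4% inhibition or less in each replicate.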

Turning to `O=c1cccc2n1CC1CC2CN(C(c2cccc(F)c2)c2sc3ncnn3c2O)C1` (centres undefined), the growth inhibition in [1] is -2.99% (inactive); in experiment [2], -4.42% (inactive). The viability increase in experiment [3] is -0.98% (inactive). In addition, the viability (as a rule, a read-out of living cells in per cent, often relative to untreated cells) is 105% (inactive) in experiment [4] and 111% (inactive) in [5]. Besides, the inhibition – broadly, the change of the read-out against control, counted positive when it falls – in experiment [6] is 2.02% (inactive). The RAM network inhibition in experiment [7] is -0.21% (inactive).

Consider `COc1ccccc1/C=C1/C(=N/O)C2CCN1CC2`, for which the inhibition was 0% (inactive) in experiment [8], -2.34% (inactive) in [15], 0% (inactive) in experiment [16] and 0.7% (inactive) in [6]. Further, the viability in [9] is 104%; in experiment [11] it was 104% (inactive); in experiment [12] it was 109% (inactive); in experiment [13] it was 104% (inactive); in [14] (setting [17]), 95%; in experiment [14] (setting [18]) it was 104%. For the same compound, the values for the viability in experiment [4] and in [5] were 99.8% (inactive) and 99.4% (inactive), respectively. The Her2 level in experiment [10] is 102% (inactive). For the same compound, the differential viability (reversal) in [14] (H69AR cells + 2 uM doxorubicin) was 8.7% (inactive). In addition, the growth inhibition is -14.3% (inactive) in experiment [1] and -13.2% (inactive) in experiment [2]. Besides, the viability increase in experiment [3] was -1.4% (inactive). For the same compound, the RAM network inhibition in experiment [7] is 6.29% (inactive).

For `Cc1nc2cc(C(F)(F)F)ccc2n1C1CCN(Cc2nnnn2Cc2cccs2)CC1`, the growth inhibition was -11.3% (inactive) in experiment [1] and -18.3% (inactive) in [2]. The viability increase in experiment [3] is -6.21% (inactive). Further, the viability in [4] is 76.1% (inactive); in experiment [5], 67.6% (inactive). The inhibition in experiment [6] was 1.01% (inactive). Further, the RAM network inhibition in experiment [7] is -0.01% (inactive).

As for `Cn1c(O)c(C(=NCCN2CCCCC2)c2ccccc2Cl)c(=O)n(C)c1=O`, the growth inhibition in [1] is -15% (inactive); in experiment [2] it was -13.6% (inactive). Besides, in experiment [3], the viability increase is -0.81% (inactive). Also, the viability was 87.3% (inactive) in experiment [4] and 93.8% (inactive) in experiment [5]. Also, the inhibition in experiment [6] was -0.185% (inactive). Also, the RAM network inhibition in experiment [7] is 0.48% (inactive).

Take `CN(C)C1(c2nnnn2-c2ccc(Cl)cc2)CCCCC1`: the growth inhibition in [1] was -14.4% (inactive); in experiment [2], -18.1% (inactive). The viability increase in experiment [3] was 0.76% (inactive). For the same compound, the viability in experiment [4] is 86.2% (inactive); in [5], 76.3% (inactive). In addition, the inhibition in [6] is 2.52% (inactive). The RAM network inhibition in experiment [7] was 3.64% (inactive).

For the compound `O=C(c1cccs1)C1CN2CCC1CC2` (centres undefined), the inhibition in [8] is 0% (inactive); in [15] it was 0.65% (inactive); in experiment [16], -4.33% (inactive); in experiment [6], 0.375% (inactive). For the same compound, the viability in experiment [9] was 89.5%; in experiment [11], 89.5% (inactive); in experiment [12], 94.3% (inactive); in experiment [13], 106% (inactive); in experiment [14] (setting [17]), 92.8%; in [14] (setting [18]) it was 106%. Further, the viability in [4] was 97.3% (inactive); in experiment [5], 103% (inactive). Moreover, the Her2 level in experiment [10] was 122% (inactive). In [14] (H69AR cells + 2 uM doxorubicin), the differential viability (reversal) was 13.5% (inactive). For the same compound, the growth inhibition was -13.4% (inactive) in experiment [1] and -12.2% (inactive) in experiment [2]. In addition, in experiment [3], the viability increase was -0.68% (inactive). In experiment [7], the RAM network inhibition was 5.95% (inactive).

`CCOc1ccc(C2SCC(=O)Nc3c2c(=O)[nH]n3C2CCCCCC2)cc1` (centres undefined): the inhibition in [8] was 0% (inactive); in experiment [15], -5.2% (inactive); in experiment [16], -7.62% (inactive); in experiment [6], 2.26% (inactive). Moreover, the viability is 110% in experiment [9]; 110% (inactive) in experiment [11]; 63.8% (inactive) in [12]; 57.2% in experiment [14] (setting [17]); 58.3% in experiment [14] (setting [18]); 97.7% (inactive) in experiment [4]. The Her2 level in experiment [10] was 108% (inactive). For the same compound, the differential viability (reversal) in experiment [14] (H69AR cells + 2 uM doxorubicin) is 1.13% (inactive). The growth inhibition was -17.8% (inactive) in [1] and -3.29% (inactive) in experiment [2]. Also, in [3], the viability increase is -7.49% (inactive). The RAM network inhibition in experiment [7] was 4% (inactive).

In the case of `C[C@H]1CCCC(=O)CCC/C=C/c2cc(O)cc(O)c2C(=O)O1`, the inhibition in experiment [8] is 0% (inactive); in experiment [15], -3.47% (inactive); in experiment [16], 1.15% (inactive); in [6], 2.21% (inactive). Moreover, the viability in experiment [9] was 98.5%; in experiment [11] it was 98.5% (inactive); in [13] it was 38.4% (active); in experiment [14] (setting [17]) it was 95.8%; in experiment [14] (setting [18]) it was 38.4%; in experiment [4], 65.3% (inactive). Moreover, the viability in experiment [5] was 66.5% (inactive). In addition, the Her2 level in experiment [10] was 16% (active). Also, the differential viability (reversal) in experiment [14] (H69AR cells + 2 uM doxorubicin) was -57.4% (inactive). The growth inhibition in [1] was -12.9% (inactive); in [2] it was -14.8% (inactive). The viability increase in experiment [3] was -6.31% (inactive). The RAM network inhibition in [7] was 4.86% (inactive).

As for `CCCCn1c(C)c(C(=O)OCC)c2c(CN3CCOCC3)c(O)ccc21`, the inhibition was 2% (inactive) in experiment [8], -4.34% (inactive) in experiment [15], 4.33% (inactive) in [16] and -0.155% (inactive) in experiment [6]. Besides, the viability in experiment [9] is 110%; in experiment [11] it was 110% (inactive); in experiment [12], 58.5% (inactive); in [13] it was 73.3% (inactive); in experiment [14] (setting [17]), 79.4%; in experiment [14] (setting [18]), 73.3%. Besides, the viability in experiment [4] is 68.3% (inactive); in experiment [5], 72.6% (inactive). For the same compound, in [10], the Her2 level is 92.5% (inactive). Also, the differential viability (reversal) in experiment [14] (H69AR cells + 2 uM doxorubicin) was -6.07% (inactive). The growth inhibition in experiment [1] is -15.6% (inactive); in experiment [2] it was -9.74% (inactive). The viability increase in [3] is -6.39% (inactive). For the same compound, the RAM network inhibition in experiment [7] is 2.5% (inactive).

As to `CCOc1ccccc1C1SCC(=O)Nc2c1c(=O)[nH]n2C(CC)CC` (centres undefined), the values for the growth inhibition in experiment [1] and in [2] were -3.42% (inactive) and -8.7% (inactive), respectively. The viability increase in [3] is -0.06% (inactive). In addition, the viability in experiment [4] was 93.5% (inactive); in experiment [5], 93.3% (inactive). The inhibition in experiment [6] was 1.07% (inactive). Also, in [7], the RAM network inhibition is 0.37% (inactive).

`COc1ccc(C2SCC(=O)Nc3c2c(=O)[nH]n3C2CCCCCC2)cc1OC` (centres undefined): the inhibition in experiment [8] was 6% (inactive); in experiment [15], -5.6% (inactive); in experiment [16], 4.1% (inactive); in experiment [6] it was 0.915% (inactive). Besides, the viability in [9] was 124%; in experiment [11] it was 124% (inactive); in [12], 105% (inactive); in experiment [13], 91.3% (inactive); in [14] (setting [17]), 83.8%; in experiment [14] (setting [18]), 91.3%. Also, in experiment [4], the viability is 92.4% (inactive). In addition, the Her2 level in [10] was 89% (inactive). In addition, the differential viability (reversal) in [14] (H69AR cells + 2 uM doxorubicin) is 7.54% (inactive). Also, the growth inhibition was -18.6% (inactive) in experiment [1] and -6.19% (inactive) in [2]. In addition, the viability increase in [3] was -4.42% (inactive). The RAM network inhibition in experiment [7] is 1.3% (inactive).
